# Compound activity (PubChem)
# HGIII-sPLA2 inh – Blocks human group III sPLA2 activity. Q9NZ20. QFRET BODIPY PC-A2 liposome hydrolysis, fluorescence. inhibition, % at 12.2 µM. 370,000 tested, 0.56% active;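 active = inhibition above mean plus 3 SD of compounds lying within the high and low control bounds, cut at about 19% in these data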;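 also: 0% = median of test compound wells and 100% = no enzyme DMSO wells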
# Target sequence (Q9NZ20 whole entry, looked up): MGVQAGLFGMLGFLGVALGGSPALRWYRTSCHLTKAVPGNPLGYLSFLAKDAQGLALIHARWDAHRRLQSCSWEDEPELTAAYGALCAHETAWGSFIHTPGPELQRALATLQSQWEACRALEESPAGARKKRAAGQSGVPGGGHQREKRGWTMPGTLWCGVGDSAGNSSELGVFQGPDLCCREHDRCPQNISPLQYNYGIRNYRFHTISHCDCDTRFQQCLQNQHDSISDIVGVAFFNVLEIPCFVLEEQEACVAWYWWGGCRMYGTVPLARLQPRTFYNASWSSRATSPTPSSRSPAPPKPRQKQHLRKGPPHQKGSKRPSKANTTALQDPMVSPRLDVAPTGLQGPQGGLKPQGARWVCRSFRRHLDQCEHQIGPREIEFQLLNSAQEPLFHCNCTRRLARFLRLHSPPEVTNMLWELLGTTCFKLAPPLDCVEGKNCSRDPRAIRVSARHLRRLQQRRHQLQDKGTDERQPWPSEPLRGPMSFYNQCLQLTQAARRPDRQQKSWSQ
# ADAM17 inh – inhibits human ADAM17. P78536. recombinant ADAM17, EDANS/DABCYL FRET peptide cleavage. inhibition, % at 6.95 µM. 370,000 tested, 0.83% active. AID 720648;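 active = inhibition above the mean of compounds lying between control limits plus 3 SD, set per campaign, cut at about 8.5% in these data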;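 also: 0% = DMSO-only wells as the low control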
# PLCb3 inh – inhibitors of human phospholipase C beta3 | Purified PLC-beta3, fluorogenic substrate, fluorescence | inhibition, % at 12.2 µM | 370,000 tested, 0.18% active | AID 720704; in the data active = inhibition above about 11%;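 also: 0% = median of compound wells on plate and 100% = full blocker control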
# proKLK7 act – activators of human kallikrein-7 zymogen | P49862 | 370,000 tested, 0.9% active | purified proKLK7, EDANS-DABCYL substrate fluorescence; 100% is mature enzyme control, 0% vehicle | activation, % at 7 µM | AID 652039;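 active = activation above the mean of all tested compounds plus 3 SD, computed per campaign excluding outliers beyond control limits, cut at about 13% in these data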
# PLCg1 inh – blocks human PLC-gamma1 enzyme activity. P19174. purified PLC-gamma1, fluorogenic substrate, fluorescence. inhibition, % at 12.2 µM. 370,000 tested, 0.84% active. AID 720700; in the data active = inhibition above about 9.5%
# ADAM10 inh – ADAM10 inhibition, QFRET primary screen; 370,000 tested, 0.62% active; recombinant ADAM10, EDANS/DABCYL FRET peptide cleavage, 3 h; inhibition, % at 7 µM;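 active = inhibition above a per-campaign cutoff equal to the mean of compounds falling between control-based bounds plus 3 SD, cut at about 20% in these data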;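 also: 0% = DMSO wells while the 100% control is not disclosed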
# KLK7 act conf – proKLK7 activation, confirmation; shares compounds with proKLK7 act; purified proKLK7, EDANS-DABCYL substrate fluorescence; scaled: vehicle 0, mature enzyme 100; activation, % at 7 µM; 3,200 tested, 68% active;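 active = activation, as change over the incubation, above the mean of all tested compounds plus 3 SD, cut at about 13% in these data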
# EDANS-DABCYL int – counter-screen for kallikrein-7 activators: EDANS-DABCYL optical interference; shares compounds with proKLK7 act; EDANS-DABCYL substrate fluorescence interference, no enzyme, 4 h; solvent 0%, active enzyme control 100%; activation, % at 7 µM; 3,200 tested, 80% active; AID 686952;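 active = activation above the all-compound mean plus 3 SD, ignoring values outside control-based bounds, cut at about 4.8% in these data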;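 also: value is the 4 h activation minus the activation read at time zero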
# EDANS interf – optically interferes with EDANS-DABCYL fluorescence, kallikrein-7 activator counter-screen; EDANS-DABCYL peptide fluorescence interference, no enzyme; 250 tested, 20% active; AID 720493; EC50, µM; shares compounds with proKLK7 act;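 active = compounds that raise the fluorescence signal in this interference counterscreen, with EC50 at or below 10 µM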;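 also: intact quenched peptide substrate alone read at 355 nm excitation and 520 nm emission; signal is fluorescence gain from T0 to T4 after four hours at room temperature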
# * marks the source's active call; other numbers are inactive results; i = inactive; / = not tested or not shown. An excerpt weighted towards active compounds, which were near 3.4% of everything screened.
SMILES,HGIII-sPLA2 inh,ADAM17 inh,PLCb3 inh,proKLK7 act,PLCg1 inh,ADAM10 inh,KLK7 act conf,EDANS-DABCYL int,others
CCOC(=O)c1cc2c(=O)n3ccccc3nc2n(CC2CCCO2)c1=NC(=O)/C=C/c1ccccc1 (stereo not drawn),0,i,i,92*,i,i,16*,1,EDANS interf=>70
CCOC(=O)CNc1c(-c2ccc(O)cc2)nc2ccccn12,4,-270,i,20*,i,i,27*,62*,
O=C(NCCCN1CCCC1)c1ccc2c(c1)N(Cc1ccccc1)CCS2,3,-450,i,51*,i,i,-16,-13,
Cc1c(C)c2c(OCC(=O)N[C@@H](CC(C)C)C(=O)O)cc3c(c2oc1=O)CCC(C)(C)O3,-5,i,i,45*,i,i,41*,27*,EDANS interf=>70
COc1ccc(S(=O)(=O)Nc2ccc(C)cn2)cc1,1,-50,-54,6,-46,-121,/,/,
Cc1ccc2nc(SC(C(=O)c3ccccc3)c3ccccc3)nc(C)c2c1 (stereo not drawn),3,1,-2,-1,2,-7,/,/,
CC1=C(C(=O)Nc2ccccn2)C(c2cccnc2)n2nnnc2N1 (stereo not drawn),1,-93,-46,21*,-33,-289,5,5.8*,
CC(=O)Nc1ccc(S(=O)(=O)C(C#N)c2nc3ccccc3nc2NCCO)cc1 (stereo not drawn),0,i,i,64*,i,i,66*,73*,
Cc1ccc(-c2cc(C(=O)O)c3sc(N4CCCCC4)nc3n2)cc1,10,i,-416,25*,-358,i,19*,23*,
CN(C)c1cccc(C(=O)OCc2cc(=O)oc3cc(O)ccc23)c1,-23,-296,i,4,i,i,/,/,
COc1ccc(-c2ccc(C3C(C#N)=C(N)Oc4n[nH]c(C)c43)o2)cc1 (stereo not drawn),-9,-12,-229,14*,-161,-58,9,9.0*,
Cc1ccc(NC(=O)C[n+]2cc(-c3ccccc3)n3c2CCC3)cc1,8,-8,-5,0,0,0,/,/,
CN1C(=O)c2ccccc2N(C)C1c1ccc(F)cc1 (stereo not drawn),3,-437,-499,19*,-352,i,27*,14*,EDANS interf=>69
COc1ccc(C#Cc2cccc(-c3nc(C(=O)NCCCN4CCOCC4)cc4c3[C@H](CCO)N(S(=O)C(C)(C)C)C4)c2)cc1OC (stereo partly drawn),-17,0,-17,2,-14,-10,/,/,
CC1(C)CC(=O)C2=C(C1)NC1=C(C(=O)c3ccccc31)C2c1ccccc1 (stereo not drawn),4,1,3,0,-1,10,/,/,
Cc1ccc2[nH]c(=O)c3cc(C(=O)NCCN4CCN(C)CC4)sc3c2c1,0,-292,-226,17*,-164,i,-18,-22,
O=C(O)c1ccc(NC(=O)c2cccc(N3C(=O)C4C5CCC(C5)C4C3=O)c2)cc1 (stereo not drawn),-3,0,5,0,0,7,/,/,
CC(C)c1nc(SCC(=O)c2c[nH]c3ccccc23)n[nH]1,2,-4,-11,0,-2,-10,/,/,
CCc1ccc(NC(=O)c2cccc(NC3=NC4CS(=O)(=O)CC4S3)c2)cc1 (stereo not drawn),-4,3,1,-1,1,0,/,/,
CN(Cc1ccccc1)C(=O)COC(=O)COc1ccc(Cl)cc1,10,-4,-1,-1,4,-4,/,/,
O=C(CN1C(=O)c2ccc([N+](=O)[O-])cc2C1=O)NCCC1=CCCCC1,4,-1,-10,1,-2,-5,/,/,
COCCCn1c(C(=O)N2CC(C)OC(C)C2)cc2c(=O)n3ccccc3nc21 (stereo not drawn),6,i,i,83*,i,i,70*,71*,
CCN1CCN(c2cc3c(cc2F)c(=O)c(S(=O)(=O)c2ccccc2)cn3C)CC1,0,-90,-122,13*,-66,-346,3,3,
O=C(NCc1ccccc1)[C@@H]1CCCN1C(=O)[C@H]1CCCN1C(=O)c1cccc2ccccc12,2,1,4,0,2,9,/,/,
O=C(O)CCC(=O)Nc1ccc(SSc2ccc(NC(=O)CCC(=O)O)cc2)cc1,2,-6,-6,0,-2,-5,/,/,
SMILES,HGIII-sPLA2 inh,ADAM17 inh,PLCb3 inh,proKLK7 act,PLCg1 inh,ADAM10 inh,KLK7 act conf,EDANS-DABCYL int,others
CC(=O)N1c2ccc(F)c(F)c2C[C@H]1C,5,-1,5,0,0,-10,/,/,
CC1CCCC(C)N1C(=O)COC(=O)c1n[nH]c(=O)c2ccccc12 (stereo not drawn),1,0,4,0,4,0,/,/,
CC1CCCC(C)N1CCCNC(=O)c1cc2c(s1)-c1ccccc1OC2 (stereo not drawn),2,i,i,69*,i,i,62*,63*,
O=C(Nc1cc(Cl)ccc1Cl)C1CCCO1 (stereo not drawn),-2,-1,0,0,3,1,/,/,
O=C(Nc1nc2nccc(-c3ccccc3)n2n1)C(Cl)(Cl)Cl,6,i,i,39*,i,i,47*,46*,
CNC(=S)N1CCN(c2c(F)cc3c(=O)c(C(=O)O)cn(C4CC4)c3c2OC)CC1C (stereo not drawn),5,-12,-55,-1,-42,-61,/,/,
Cn1cccc1C(=O)OCC(=O)NC(=O)c1ccc(Cl)cc1,4,-5,0,0,0,-7,/,/,
CCOC(=O)Cn1c2ccccc2c2nc3ccccc3nc21,1,-5,-51,0,-42,-19,/,/,
Cc1cccc(C)c1OCC(=O)Nc1oc(-c2ccccc2)c(-c2ccccc2)c1C#N,-10,1,-6,0,-7,-3,/,/,
CS(=O)(=O)NN1C(=O)c2ccccc2NC1c1c[nH]c2ccccc12 (stereo not drawn),-26,-54,-158,14*,-122,-184,1,2,
N#Cc1c(=O)c2nc(NCc3ccccc3)ncc2n2ccccc12,1,-103,i,19*,i,-402,24*,26*,
CCc1cc2c(COC(=O)c3cccc(NS(C)(=O)=O)c3)cc(=O)oc2cc1O,-25,-116,i,54*,i,-307,62*,55*,
CCc1cc(=O)oc2c(CN3CCCC3)c(O)c(Cl)cc12,0,i,i,83*,i,i,68*,71*,
Cc1ccc(NC(=O)c2cccc(NC3=NC4CS(=O)(=O)CC4S3)c2)cc1C (stereo not drawn),4,-2,0,-1,2,-11,/,/,
